Values joined by “and” are separate entries in the source; they are usually repeats but may differ in a detail not shown here. Equal values may be shown once. Inconclusive results are not listed. Active and inactive are the calls of the source. Unless noted, no rule for the calls is given here.
Experiments:
[1] = liver-stage malaria parasite growth inhibition, primary screen, cell-based, HepG2, luciferase luminescence, HepG2 viability (AID 624349; in the data active = parasite load remaining mostly below about 12%, no sharp cut-off; inactive = mostly above about 10%;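 also: 100% = mean of DMSO negative control wells on the same plate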); conditions: P. berghei liver stage in HepG2, luciferase luminescence, concentration not given here; parasite load remaining: stronger effect = lower value; viability: measured here: HepG2 viability without parasites
[2] = differential killing of epithelial or mesenchymal cells, primary screen, imaging, PC-3E GFP, TEM4-18 mCherry, co-culture (AID 1345086;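 active = compounds killing one labelled cell type while sparing the other, by normalised counts and ratio limits, not self-fluorescent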;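 as to all read-outs here: cells exposed to compound for 72 h before imaging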;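 as to red/green cell ratio (normalised): normalised mesenchymal count divided by normalised epithelial count so high means epithelial killing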); conditions: imaging cell counts, at 1 µM; for red/green cell ratio (normalised): actives lie on both sides
[3] = system: Aerobactin synthetase IucA (Klebsiella pneumoniae hvKP1); test: Biochemical IucA enzyme inhibition primary screen of the Spectrum library (AID 1346200); conditions: malachite green pyrophosphate, A620, at 8 µM, stronger effect = lower value;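 also: 100% = wells without compound and 0% = wells lacking enzyme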
[4] = sensitizers of A549 cells to miR-34 induction, primary screen, imaging, A549 dox-inducible miR-34, nuclei and caspase counts (AID 1347080;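 active = compounds whose cell count with miR-34 switched on is under 0.7 times the count with it off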); conditions: A549 miR-34 inducible, Hoechst nuclei count, 48 h
[5] = target: NAD(+) hydrolase SARM1 (Homo sapiens) (UniProt Q6SZW1); test: SARM1 TIR NADase inhibitors, cell lysate, NAD-Glo luminescence (AID 1508614;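 active = compound whose remaining NAD level is above about 45 nM, limit read from the data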;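 also: higher remaining NAD means stronger inhibition of SARM1 NADase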); conditions: SAM-TIR HEK293T lysate NADase, at 1 µM, stronger effect = higher value
NAD(+) hydrolase SARM1 (Homo sapiens), sequence (Q6SZW1 whole entry, looked up, the tested form may be a part): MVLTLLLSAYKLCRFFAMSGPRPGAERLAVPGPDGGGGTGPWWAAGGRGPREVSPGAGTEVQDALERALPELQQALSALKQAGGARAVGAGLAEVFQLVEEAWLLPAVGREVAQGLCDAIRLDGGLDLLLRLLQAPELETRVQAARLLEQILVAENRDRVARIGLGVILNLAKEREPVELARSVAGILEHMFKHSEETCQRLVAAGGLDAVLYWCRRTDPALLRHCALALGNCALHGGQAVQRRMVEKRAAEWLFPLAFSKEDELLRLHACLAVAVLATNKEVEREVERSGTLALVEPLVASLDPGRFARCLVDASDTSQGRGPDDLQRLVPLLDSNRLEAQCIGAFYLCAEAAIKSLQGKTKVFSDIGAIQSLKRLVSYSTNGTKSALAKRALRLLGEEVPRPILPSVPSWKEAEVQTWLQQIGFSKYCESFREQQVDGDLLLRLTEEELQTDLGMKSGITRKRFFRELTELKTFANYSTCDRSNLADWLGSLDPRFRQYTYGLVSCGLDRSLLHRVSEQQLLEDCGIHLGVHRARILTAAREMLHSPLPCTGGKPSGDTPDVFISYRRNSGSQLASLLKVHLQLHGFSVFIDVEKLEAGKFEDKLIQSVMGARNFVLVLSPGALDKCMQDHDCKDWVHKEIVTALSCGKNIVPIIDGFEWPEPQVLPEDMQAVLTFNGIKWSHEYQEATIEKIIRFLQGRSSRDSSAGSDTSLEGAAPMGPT

[6] = target: Mitogen-activated protein kinase 7 (Homo sapiens) (UniProt Q13164); test: ERK5 transactivation activators in reporter cells, primary screen, cell-based, HTS (AID 1508626;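 active = luciferase signal above three times the same-plate solvent-only control wells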;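 also: luciferase driven by Gal4-ERK5 fusion binding five Gal4 sites before minimal TATA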); conditions: HeLa Gal4-ERK5 transactivation, 18 h, at 5 µM, stronger effect = higher value
Mitogen-activated protein kinase 7 (Homo sapiens), sequence (Q13164 whole entry, looked up, the tested form may be a part): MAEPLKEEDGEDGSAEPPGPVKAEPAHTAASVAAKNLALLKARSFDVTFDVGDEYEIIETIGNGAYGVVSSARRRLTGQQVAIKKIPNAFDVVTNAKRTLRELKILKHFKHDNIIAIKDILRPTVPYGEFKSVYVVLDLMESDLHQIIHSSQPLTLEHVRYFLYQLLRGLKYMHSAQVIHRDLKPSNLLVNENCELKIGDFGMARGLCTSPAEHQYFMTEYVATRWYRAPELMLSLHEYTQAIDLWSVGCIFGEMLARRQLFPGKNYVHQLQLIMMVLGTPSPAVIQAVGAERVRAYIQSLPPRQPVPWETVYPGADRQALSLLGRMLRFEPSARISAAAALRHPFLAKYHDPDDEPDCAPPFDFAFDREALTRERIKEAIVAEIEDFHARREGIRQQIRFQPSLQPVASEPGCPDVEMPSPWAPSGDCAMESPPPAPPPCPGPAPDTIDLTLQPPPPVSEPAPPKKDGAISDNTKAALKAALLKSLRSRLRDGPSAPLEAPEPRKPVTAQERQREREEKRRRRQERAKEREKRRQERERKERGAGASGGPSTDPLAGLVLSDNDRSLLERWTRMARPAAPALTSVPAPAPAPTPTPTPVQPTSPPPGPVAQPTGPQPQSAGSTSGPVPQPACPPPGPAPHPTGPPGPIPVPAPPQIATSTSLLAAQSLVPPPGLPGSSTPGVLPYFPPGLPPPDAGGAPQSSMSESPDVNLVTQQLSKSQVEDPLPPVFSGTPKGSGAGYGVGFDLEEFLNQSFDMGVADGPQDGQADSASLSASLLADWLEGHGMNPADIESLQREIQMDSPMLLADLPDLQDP

[7] = polyglutamine-triggered caspase-3 activation inhibitors, cell-based (AID 1583); conditions: polyglutamine-induced caspase-3 activation, cell assay; stronger effect = higher value;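 tested at 10 µM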
[8] = suppressors of polyQ aggregation in yeast, 75Q-TubU reporter (AID 1593); conditions: Yeast 75Q polyglutamine aggregation reporter
[9] = inhibitors of mitochondrial cytochrome c release, biochemical, purified mitochondria (AID 1603); conditions: stronger effect = lower value;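 also: mouse liver mitochondria challenged with calcium chloride; signal normalized to the plate average as 100%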
[10] = inhibitors of polyQ protein aggregation (AID 1604); conditions: polyglutamine-induced protein aggregation inhibition assay; stronger effect = higher value; tested at 2.5 µM
[11] = enhancers of glutamate uptake in motor neurons, MN-1 cell line (AID 1612); conditions: MN-1 motor neuron cells, stronger effect = higher value;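 also: tested at 1 µM final; 0% = mean of DMSO vehicle wells on each plate; positive means more glutamate uptake than control and negative means less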
[12] = reducers of polyQ inclusions in PC12 cells, cell-based, NGF-treated PC12, GFPQ80 (AID 1614); conditions: PC12 NGF-treated GFP-polyQ80 inclusion reduction;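 also: lower means fewer inclusions and 0 means no inclusions at all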
[13] = suppressors of polyglutamine aggregation in yeast, 75Q-TubH (AID 1616); conditions: S. cerevisiae 75Q-TubH polyglutamine aggregation suppression; stronger effect = higher value
[14] = hESC survival regulators, cell-based (AID 493140); conditions: human embryonic stem cell survival screen; stronger effect = higher value;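 also: cells exposed to compounds for four days before counting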
[15] = target: ATP-dependent translocase ABCB1 (Homo sapiens) (UniProt P08183); test: MDR1 (ABCB1) efflux transporter inhibition, cell-based (AID 377; in the data active = fluorescence slope change above about 50%); conditions: MDR1-expressing cells, fluorescent substrate accumulation slope; stronger effect = higher value; concentration not given here
ATP-dependent translocase ABCB1 (Homo sapiens), sequence (P08183 whole entry, looked up): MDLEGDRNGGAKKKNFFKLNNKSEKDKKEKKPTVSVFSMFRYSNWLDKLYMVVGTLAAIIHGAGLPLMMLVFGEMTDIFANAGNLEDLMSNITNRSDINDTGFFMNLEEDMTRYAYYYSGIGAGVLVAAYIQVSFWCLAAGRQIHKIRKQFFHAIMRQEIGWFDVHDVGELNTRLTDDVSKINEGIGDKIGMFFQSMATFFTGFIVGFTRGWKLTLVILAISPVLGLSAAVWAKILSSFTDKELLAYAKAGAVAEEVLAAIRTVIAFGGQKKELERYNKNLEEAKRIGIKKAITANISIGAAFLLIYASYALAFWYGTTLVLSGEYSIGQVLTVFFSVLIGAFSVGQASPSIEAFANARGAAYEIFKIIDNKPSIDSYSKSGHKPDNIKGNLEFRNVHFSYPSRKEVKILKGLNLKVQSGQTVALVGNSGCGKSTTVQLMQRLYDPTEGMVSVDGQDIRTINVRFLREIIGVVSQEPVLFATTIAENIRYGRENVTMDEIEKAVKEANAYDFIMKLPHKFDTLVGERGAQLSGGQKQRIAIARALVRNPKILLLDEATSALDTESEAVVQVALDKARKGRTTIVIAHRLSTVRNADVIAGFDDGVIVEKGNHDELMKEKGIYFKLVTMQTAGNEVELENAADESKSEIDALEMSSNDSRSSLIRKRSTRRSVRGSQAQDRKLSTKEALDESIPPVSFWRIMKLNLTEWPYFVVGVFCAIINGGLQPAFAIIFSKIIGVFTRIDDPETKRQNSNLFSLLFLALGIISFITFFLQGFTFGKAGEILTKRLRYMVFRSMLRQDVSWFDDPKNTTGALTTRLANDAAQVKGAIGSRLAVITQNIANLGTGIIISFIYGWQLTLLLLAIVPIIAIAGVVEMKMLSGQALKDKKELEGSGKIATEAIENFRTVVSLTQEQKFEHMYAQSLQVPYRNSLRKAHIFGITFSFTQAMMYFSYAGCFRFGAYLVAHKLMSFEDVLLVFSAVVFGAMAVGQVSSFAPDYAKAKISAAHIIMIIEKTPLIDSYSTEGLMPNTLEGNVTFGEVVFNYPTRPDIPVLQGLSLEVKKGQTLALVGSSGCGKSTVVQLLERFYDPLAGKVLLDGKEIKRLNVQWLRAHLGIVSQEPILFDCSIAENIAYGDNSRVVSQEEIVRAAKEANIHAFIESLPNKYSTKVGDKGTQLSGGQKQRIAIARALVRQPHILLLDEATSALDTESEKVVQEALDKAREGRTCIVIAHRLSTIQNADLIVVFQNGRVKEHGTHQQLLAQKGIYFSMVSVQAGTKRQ

[16] = circadian clock period modulators, cell-based, LOPAC library, luminescence reporter (AID 2774); conditions: circadian reporter cells, at 7 µM, actives lie on both sides;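 also: values are relative to mean of DMSO wells on each plate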
[17] = system: Hepatitis C virus NS3 helicase; test: HCV NS3 helicase inhibitors, primary screen, biochemical, fluorescence polarization, LOPAC1280 library (AID 687035; in the data active = inhibition above about 37%); conditions: Purified HCV NS3 helicase, Cy5-dT15 ssDNA binding fluorescence polarization; stronger effect = higher value; concentration not given here
[18] = Cy5 fluorescence quenching or enhancement artefacts, artefact control for HCV NS3 helicase inhibitor project, biochemical, LOPAC1280 (AID 687037); conditions: Cy5-DNA-NS3h complex fluorescence interference counterscreen
[19] = system: Aerobactin synthetase IucA (Klebsiella pneumoniae); test: IucA aerobactin synthetase inhibitors, biochemical, Tocris library, absorbance (AID 1345561); conditions: purified IucA enzyme assay, absorbance (OD) read-out; stronger effect = lower value;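 tested at 8 µM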;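 also: 100% = enzyme without compound and 0% = no enzyme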
[20] = system: Aerobactin synthetase IucA (Klebsiella pneumoniae, hypervirulent); test: IucA enzyme inhibition, biochemical, LOPAC library, absorbance readout (AID 1346212); conditions: IucA enzyme assay, absorbance (OD) readout; stronger effect = lower value;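 tested at 8 µM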;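 also: 100% = no compound wells and 0% = no enzyme wells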
[21] = phospholipid biosynthesis inhibitors in animal cells, primary screen, cell-based, LOPAC library, screen 4 (AID 1347384); conditions: phospholipid biosynthesis inhibition screen, at 10 µM
[22] = survival rescue of mitochondrial mutant cells in low glucose, primary screen, MELAS cybrids, Rieske KO mouse fibroblasts, CellTiter-Glo (AID 1508586;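 active = mean z-score across replicates of 1.96 or higher in either the MELAS or the Rieske mutant cell line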;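 also: z relative to plate mean and SD of compound and empty wells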)
[23] = viability rescue of complex I mutant cybrids, primary screen, cell-based, galactose medium, ATP luminescence (AID 1645843;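 active = z-score of at least 1.8 in each of two replicates, scored against plate mean and spread of sample wells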;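 also: positive z means more ATP and so rescue of galactose-driven cybrid death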); conditions: complex I mutant cybrid cells, 72 h, stronger effect = higher value
[24] = measured here: epithelial PC-3E GFP cell survival
[25] = measured here: mesenchymal TEM4-18 mCherry cell survival
[26] = measured here: relative caspase fold change +Dox/-Dox
[27] = measured here: total cells with miR-34 induction, stronger effect = lower value
[28] = measured here: total cells without miR-34 induction

## C=C(C)C1CNC(C(=O)O)C1CC(=O)O (stereo not given)
[1]
  parasite load remaining: 103% (inactive)
  viability: 86.2%
[2]
  red/green cell ratio (normalised): 0.79 (inactive)
[2]; [24]
  normalised cell number: 0.92
[2]; [25]
  normalised cell number: 0.73
[3]
  activity remaining: 96.1% (inactive)

## CC(CC(C(N)=O)(c1ccccc1)c1ccccc1)N(C)C (stereo not given)
[1]
  parasite load remaining: 59.7% (inactive)
  viability: 166%
[2]
  red/green cell ratio (normalised): 0.86 (inactive)
[2]; [24]
  normalised cell number: 1.14
[2]; [25]
  normalised cell number: 0.99
[4]; stronger effect = lower value
  fold change: 0.911 (inactive)
[4]; [26]
  fold change: 5.38
[4]; [27]
  cell count: 11900
[4]; [28]
  cell count: 13000
[5]
  remaining NAD: 10 nM (inactive)
[6]
  luciferase signal: 172 AU (inactive)

## CC1=C2CCC3C(CC[C@]4(C)C(=O)CCC34)[C@@]2(C)CCC1=O (stereo not given in full)
[1]
  parasite load remaining: 48.4% (inactive)
  viability: 85.7%
[2]
  red/green cell ratio (normalised): 0.88 (inactive)
[2]; [24]
  normalised cell number: 1.27
[2]; [25]
  normalised cell number: 1.12
[3]
  activity remaining: 104% (inactive)

## CC(=O)OCC1=C(C(=O)O)N2C(=O)[C@@H](NC(=O)CCCC(N)C(=O)O)C2SC1 (stereo not given in full)
[7]
  inhibition: 10.9%
[8]
  score: 1.28
[9]
  cytochrome c release ratio: 1.12
[10]
  inhibition of aggregation: 39.4%
[11]
  glutamate uptake change: 3.72%
[12]
  inclusion score: 2
[13]
  aggregation suppression score: 1.03
[1]
  parasite load remaining: 94.5% (inactive)
  viability: 67%
[2]
  red/green cell ratio (normalised): 0.94 (inactive)
[2]; [24]
  normalised cell number: 1.04
[2]; [25]
  normalised cell number: 0.98
[3]
  activity remaining: 111% (inactive)

## c1cncc(C2CCCCN2)c1 (stereo not given)
[14]
  survival: 6.5 (inactive)
[2]; counts scaled to control wells, 1 = unselective
  red/green cell ratio (normalised): 0.98 (inactive)
[2]; [24]
  normalised cell number: 1.09
[2]; [25]
  normalised cell number: 1.07
[3]
  activity remaining: 102% (inactive)
[6]
  luciferase signal: 20 AU (inactive)

## C[C@]12CC[C@H](O)CC1=CCC1C2CC[C@]2(C)C(=O)CC[C@@H]12 (stereo not given in full)
[2]
  red/green cell ratio (normalised): 0.71 (inactive)
[2]; [24]
  normalised cell number: 1.37
[2]; [25]
  normalised cell number: 0.97
[4]; stronger effect = lower value
  fold change: 0.933 (inactive)
[4]; [26]
  fold change: 1.12
[4]; [27]
  cell count: 7350
[4]; [28]
  cell count: 7880

## CC1(C)C2CC(=O)[C@]3(C)C(CC[C@@]4(C)[C@H](c5ccoc5)OC(=O)[C@H]5O[C@]543)[C@@]2(C)C(=O)C[C@H]1O (stereo not given in full)
[2]
  red/green cell ratio (normalised): 0.94 (inactive)
[2]; [24]
  normalised cell number: 1.08
[2]; [25]
  normalised cell number: 1.01
[3]
  activity remaining: 109% (inactive)
[6]
  luciferase signal: 36 AU (inactive)

## CCC1(CC)C(=O)NC(=O)NC1=O
[2]
  red/green cell ratio (normalised): 0.85 (inactive)
[2]; [24]
  normalised cell number: 0.92
[2]; [25]
  normalised cell number: 0.78
[5]
  remaining NAD: 10 nM (inactive)

## C[C@]12N[C@H](Cc3ccccc31)c1ccccc12
[15]
  fluorescence slope change: 55.9% (active)
[16]
  period change: 0.055 h (inactive)
[14]
  survival: 15.6 (inactive)
[1]
  parasite load remaining: 44.8% (inactive) and 97.8% (inactive)
  viability: 70.4% and 87.5%
[17]
  inhibition: -1% (inactive)
[18]
  fluorescence ratio (interference): 1 (inactive)
[19]
  remaining activity: 117% (inactive)
[20]
  remaining activity: 89.7% (inactive)
[4]; stronger effect = lower value
  fold change: 1.14 (inactive) and 0.978 (inactive) and 0.959 (inactive)
[4]; [26]
  fold change: 0.783 and 1.01 and 0.875
[4]; [27]
  cell count: 10200 and 8980 and 9270
[4]; [28]
  cell count: 8990 and 9190 and 9660
[21]
  outcome: inactive
[22]; MELAS cybrid survival, CellTiter-Glo 48 h, stronger effect = higher value
  z-score: 0.143 (inactive)
[22]; Rieske KO mouse fibroblast survival, CellTiter-Glo 72 h
  z-score: 0.47
[23]
  z-score: -0.205 (inactive) and 0.805 (inactive)

— PubChem BioAssay
